The text below walks through data of PubChem BioAssay AID686979 (National Center for Advancing Translational Sciences (NCATS), 2013).

Molecules are shown by their SMILES. About 50,000 (12%) of roughly 420,000 compounds were called active. About 26% were inconclusive and are not listed. The call rests on the fitted dose curve; in most records, active means well fitted inhibition curve with a large enough effect; inconclusive means small, poorly fitted or top-dose-only effect; inactive means flat fitted curve, though single readings scatter. What follows is part of a selection rich in actives, with near analogues and random picks from the rest.
On the % scale 0 is the no-effect control and ±100 the full control effect; potency means the concentration at half of the fitted maximal effect.

A short description of the assay: qHTS for Inhibitors of human tyrosyl-DNA phosphodiesterase 1 (TDP1): qHTS in cells in presence of CPT. Further: nearly all actives have a fitted effect of over 55% in size. To be noted: chicken DT40 Tdp1-/-;hTDP1 cells + 20 nM CPT, ATP luminescence, 48 h; series mostly up to 46.2 µM; activity change, negative = growth inhibition: at the top concentration. Summed up:
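Cell growth measured by CellTiter-Glo luminescence after a minimum 48 h, 37 C compound exposure with 20 nM CPT in Tdp1-knockout DT40 cells stably expressing hTDP1, seeded 400/well; qHTS titration format.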
For orientation: Quantitative high-throughput screening tests each substance at several concentrations.
In the case of `C[C@]12c3[nH]c4ccc(Cl)cc4c3CCN1C(=O)[C@@H](CC(=O)NCCCn1ccnc1)C[C@@H]2C(=O)N1CCOCC1`, the “activity change, negative = growth inhibition” value was -15.4% (inactive).
For the molecule `OCC[C@H]1C[C@H](O)[C@@H](O)[C@]2(CCCCO2)O1`, the “activity change, negative = growth inhibition” value is -0.0748% (inactive).
For `O=C(NNS(=O)(=O)c1ccc(F)cc1)C1CCCCC1`, the “activity change, negative = growth inhibition” value is 2.3% (inactive).
Regarding `Oc1ccc2c(c1)OCC1c3cc4c(cc3OC21)OCO4` (stereo not drawn), the “activity change, negative = growth inhibition” value was 6.48% (inactive).
For `OC(CBr)CN1CCCCC1` (stereo not drawn), the “activity change, negative = growth inhibition” value is -5.66% (inactive).
For the molecule `COc1ccccc1CNC(=O)CCn1c(=O)c2ccccc2n(CC(=O)Nc2ccc(Br)cc2F)c1=O`, the Potency is 23.1 µM (active).
Regarding `Cc1ccc(C(=O)NCC(c2cccs2)N(C)C)cc1S(=O)(=O)N1CCOCC1` (stereo not drawn), the “activity change, negative = growth inhibition” value was -21.4% (inactive).
In the case of `OCC[C@H]1C[C@@H](O)[C@H](O)[C@]2(OCCCc3ccccc32)O1`, the “activity change, negative = growth inhibition” value is -25.4% (inactive).
As for `COc1cc(C(=O)OCC(=O)NC23CC4CC(CC(C4)C2)C3)cc(OC)c1OC`, the Potency is 29.1 µM (active).
As to `O=c1c(-c2ccc(Cl)cc2)[n+]([O-])c2ccccc2n1OCc1nc2ccccc2[nH]1`, the “activity change, negative = growth inhibition” value is 17.6% (inactive).
Consider `O=C(CSc1ncccn1)N1CCCC1`, for which the “activity change, negative = growth inhibition” value was -6.15% (inactive).
On to `O=C(Nc1cccc(C(F)(F)F)c1)c1ccc(N2CCNCC2)c([N+](=O)[O-])c1`, for which the Potency was 14.6 µM (active).
`CN(CC(=O)Nc1ccc(OC(F)(F)F)cc1)C(=O)C1CCC1`: the “activity change, negative = growth inhibition” value was -22.9% (inactive).
Turning to `CN1C(=O)c2[nH]nc(-c3ccc(F)cc3)c2C1c1ccccn1` (stereo not drawn), the “activity change, negative = growth inhibition” value was -21.5% (inactive).
As for `OCCCNc1nccc(-c2cc(Nc3cccc(Cl)c3)ncn2)n1`, the Potency is 1.16 µM (active).
For `CCCN(CC1CC1)C(=O)COC(=O)c1ccc(C)cc1O`, the “activity change, negative = growth inhibition” value is 6.29% (inactive).
Consider `C=CCNc1scc(-c2ccccc2)[n+]1CC=C`, for which the “activity change, negative = growth inhibition” value was -12.3% (inactive).
As for `CS(=O)(=O)NC(=O)CCC/C=C\C[C@H]1C(=O)C[C@@H](O)[C@@H]1/C=C/[C@H](O)COc1ccccc1`, the “activity change, negative = growth inhibition” value is -5.58% (inactive).
In the case of `CC(=O)c1cc(C#N)c(SCC(=O)C(C)(C)C)nc1C`, the Potency is 2.82 µM (active).
Take `O=C(CSc1nc(-c2cccc(F)c2)[nH]c1-c1ccccc1)Nc1ccc2c(c1)OCO2`: the Potency was 10.3 µM (active).
For the molecule `CCNC(=O)C1(C)CCCN(C(=O)c2c(C)noc2C)C1` (stereo not drawn), the “activity change, negative = growth inhibition” value was -13.3% (inactive).
Take `c1ccc(C[C@H]2CNCCN2CCC23CC4CC(CC(C4)C2)C3)cc1`: the Potency is 10.3 µM (active).
As for `C#CCOCCOCCOCCNc1nc(N2CCN(C(=O)[C@H](CCCCN)n3cc(CCC(=O)O)nn3)CC2)nc(N2CCN(C(=O)[C@H](CCCCN)n3cc(CC(C)O)nn3)CC2)n1` (stereo partly drawn), the Potency entry is “inactive”.
Regarding `COc1ccc(OC)c(CN2C(=O)CCC2(C)c2nnnn2Cc2ccccc2)c1` (stereo not drawn), the “activity change, negative = growth inhibition” value was -24.7% (inactive).
Turning to `COc1cc(Cl)c(C)cc1NC(=O)COC(=O)c1cc(SC)ccc1Cl`, the “activity change, negative = growth inhibition” value is 16.3% (inactive).
On to `COc1ccc(Cl)cc1N(CC(=O)N/N=C/c1ccc(OCC(N)=O)cc1)S(C)(=O)=O`, for which the “activity change, negative = growth inhibition” value is -1.8% (inactive).
As to `Cc1ccc(C(=O)c2ccc(N3CCN(C)CC3)c([N+](=O)[O-])c2)cc1`, the Potency was 18.4 µM (active).
With `O=C(O)C(=Cc1ccc([N+](=O)[O-])cc1)CCc1ccccc1`, the “activity change, negative = growth inhibition” value was -0.638% (inactive).
For `CCC1C(=O)c2ccccc2N(C)C1=O` (stereo not drawn), the “activity change, negative = growth inhibition” value was 15.8% (inactive).
`C/C(=N/NC(=O)CC(=O)N/N=C(\C)c1ccc([N+](=O)[O-])cc1)c1ccc([N+](=O)[O-])cc1`: the “activity change, negative = growth inhibition” value is -0.378% (inactive).
On the same count and under the same terms, under `CCc1ccc([C@@H]2CC(=O)[C@@H]3CN(S(=O)(=O)c4ccc(C)cc4)[C@H](c4ccc(Cl)cc4)C[C@@H]3N2S(=O)(=O)c2ccc(C)cc2)cc1` stands -4.59% (inactive).
As to `CCOCCn1ccc2c(OCC(=O)NCc3ccc(C)cc3)cccc2c1=O`, the “activity change, negative = growth inhibition” value was -21.4% (inactive).
In the case of `CC(=O)N1CCCc2cc(S(=O)(=O)N3CCCC(C(=O)NCc4ccc(Cl)cc4)C3)ccc21` (stereo not drawn), the Potency was 18.4 µM (active).
With `Cc1c(C(=O)N(C)C)sc2c1c(=O)n(-c1ccc(F)cc1)c(=O)n2CC(=O)N(C)c1ccccc1`, the “activity change, negative = growth inhibition” value was -11.3% (inactive).
`O=C(NCc1ccco1)c1ccc(CS(=O)(=O)Cc2ccc(F)cc2)o1`: the “activity change, negative = growth inhibition” value is -9.49% (inactive).
As to `CN(Cc1ccccc1F)C(=O)C(Cc1ccccc1)NC(=O)c1ccccc1` (stereo not drawn), the Potency was 29.1 µM (active).
In the case of `COc1ccccc1N1CCN(c2nc(C)cc(=O)[nH]2)CC1`, the “activity change, negative = growth inhibition” value is 19.5% (inactive).
The same measure, in the same setting: under `Cc1[nH]c2ccccc2c1C(=O)C(=O)NCc1nnnn1-c1cccc(F)c1` stands -21.2% (inactive).
Turning to `CSc1ncc(C(=O)NCCCc2ccccc2)c(C)n1`, the “activity change, negative = growth inhibition” value is -28.1% (inactive).
On to `O=[N+]([O-])c1cccc(/C=N/Nc2ncc(Br)cn2)c1`, for which the “activity change, negative = growth inhibition” value is -2.55% (inactive).
On the same count and under the same terms, under `Cc1nc2ccccc2n1CC(=O)N/N=C/c1cccnc1` stands 2.42% (inactive).
As for `O=C(O)C1CCN1C1CCCCC1` (stereo not drawn), the “activity change, negative = growth inhibition” value was 1.27% (inactive).
As to `CC1CC(NC(=S)N(C)C)CC(C)(C)C1` (stereo not drawn), the “activity change, negative = growth inhibition” value was -16.6% (inactive).
For the molecule `O=C1CCC[C@@H]2CC(N3CCCCC3)C[C@@H]3CCN1[C@H]23` (stereo partly drawn), the “activity change, negative = growth inhibition” value is 0.158% (inactive).
Consider `O=C1NC[C@H](CCCCN2C[C@H](Cc3ccccc3)N(Cc3ccccc3)C(=O)C2=O)N(CCc2ccc(O)cc2)C1=O`, for which the “activity change, negative = growth inhibition” value is 7.35% (inactive).
Consider `CC(=O)c1ccc(N2CCN(CC(O)c3ccccc3)CC2)cc1` (stereo not drawn), for which the “activity change, negative = growth inhibition” value is 20.2% (inactive).
On to `O=C(Nc1ccccc1)c1ccc(NC(=O)c2cccs2)cc1`, for which the “activity change, negative = growth inhibition” value is -21.6% (inactive).
Regarding `COC(=O)CCNC(=O)c1ccc2[nH]c(C)c(C)c2c1`, the “activity change, negative = growth inhibition” value was -14.2% (inactive).
As for `Cc1c(Cc2ccccc2)c(=O)oc2cc(OCC(N)=O)ccc12`, the “activity change, negative = growth inhibition” value was -3.22% (inactive).
Same read-out and setting: under `CCOC(=O)Cc1ncccc1C(=O)Nc1ccc(OC)cc1` stands 7.57% (inactive).
As to `CCOC(=O)C1CCCN(C(=O)c2cccc(S(=O)(=O)N3CCOCC3)c2)C1` (stereo not drawn), the “activity change, negative = growth inhibition” value is -26.6% (inactive).
With `COc1cccc(/C=C/C(=O)OCC(=O)N2CCCc3ccccc32)c1`, the “activity change, negative = growth inhibition” value was 10.1% (inactive).
For the molecule `Cc1cccn2c(=O)c3cc(C#N)c(=NC(=O)c4cccnc4)n(CC4CCCO4)c3nc12` (stereo not drawn), the “activity change, negative = growth inhibition” value is -2.32% (inactive).
